FMDV RLuc: FMDV antiviral activity by Renilla signal. FMDV replicon cells, Renilla luciferase signal. Potency, µM (titrated, usually from 57.5 µM), for the others: at the top dose activity change, negative = inhibition, usual class: inhibitors. 120,000 tested, 0.32% active; note: nearly all actives have a fitted effect of over 55% in size
FMDV antiviral: FMDV antiviral activity by firefly signal | FMDV antiviral cell assay, firefly luciferase signal | Potency, µM (series often up to 57.5 µM), for inactives: top-dose activity change, negative = inhibition, most hits filed as inhibitors | 120,000 tested, 0.23% active | AID 1745856; note: nearly all actives have a fitted effect of over 60% in size
The depositor's hits bear a star; ? = inconclusive; [ ] = dose if it differs, or a comment. An excerpt weighted towards active compounds, which were near 0.4% of everything screened. Calls come from the whole dose curve. % is set by controls: 0 for no effect and ±100 for the full control effect; potency is the fitted concentration of half-maximal effect.

SMILES	FMDV RLuc	FMDV antiviral
CCOC(=O)c1[nH]c(C)c(CNCCc2ccc(OC)c(OC)c2)c1C	-2%	-17%
COc1cccc(Nc2nc3ccccc3nc2NS(=O)(=O)c2cccc(Cl)c2)c1	32%	?
O=c1oc2ccccc2c(NC2CCCC2)c1NS(=O)(=O)c1ccc(Cl)cc1	31%	0%
Cc1cc2nc(/C=C/c3cccc(C(F)(F)F)c3)sc2cc1C	1%	43%
COc1ccc(S(=O)(=O)N(C)C)cc1NC(=O)Cc1nn(C)c(=O)c2ccccc12	29%	0%
CCCCN=C(N)N=C(N)N	-1%	-8%[11.5 µM]
CC(C)NC(=O)CCNC(=O)N1CCN(C(=O)c2cc3ccccc3[nH]2)CC1	-7%	-3%
Cc1ccc(NC(=O)COC(=O)c2ccc3ccccc3n2)c(C)c1	22µM*	?
N#Cc1ccc(C(=O)Nc2ccc3nc(CCc4ccccc4)[nH]c3c2)cc1	-10%	-7%
O=C(CCc1ccccc1)NC1CCN(c2ccccc2S(=O)(=O)C(F)(F)F)CC1	?	-21%
Cc1ccc2c(C=O)c(C)[nH]c2c1	30%	0%
Cc1cccc(COc2ccc(CNC(=O)c3nccnc3N)cc2)c1	14µM*	?
Cn1c(=O)c2c(nc(NCCO)n2Cc2ccc(Cl)cc2)n(C)c1=O	?	13µM*
COC(=O)c1ccc(CO/N=C/c2ccc(Cl)cc2Cl)cc1	9%	7.9µM*
CCOC(=O)C(O)(NC(=O)NC(C)=O)C(F)(F)F (centres undefined)	103%	80%
O=C1CN=C(c2ccccc2Cl)c2cc(Cl)ccc2N1Cc1cccc(Cl)c1	32µM*	25µM*
Nc1nccnc1C(=O)NCc1ccc(N2CCCCC2)nc1	5.6µM*	?
COC(=O)CNC(=O)c1cc(-c2ccco2)nc2ccccc12	-5%	1%
O=C1/C(=C/c2cnc(-c3ccccc3)nc2)CS(=O)(=O)c2ccccc21	-11%	17%
COC(=O)C1(NC(=O)COc2ccc(Cl)cc2Cl)CCCCC1	8.9µM*	8.9µM*
Cc1nnsc1C(=O)Nc1ccc(S(=O)(=O)N2CCCCC2)cc1	-3%	-9%
O=C1C(=C(c2ccccc2)c2ccccc2)C(Cl)C(Cl)(Cl)c2ccccc21 (centres undefined)	11µM*	?
O=C1CCCC2=C1C(c1ccc(F)cc1)c1c(nc(SCc3ccccc3F)[nH]c1=O)N2 (centres undefined)	5%	-15%
CCOC(=O)c1ccc(NCc2ccnc(N3CCOCC3)c2)nc1	28µM*	?
Cc1nc2cc(NC(=O)c3cccc(Cl)c3)ccc2o1	-28%	0%
SMILES	FMDV RLuc	FMDV antiviral
CCCCCCNc1nc2c(c(=O)n(C)c(=O)n2C)n1Cc1cccc(C)c1	-7%	0%
COc1ccc(OC(=O)c2cnccn2)cc1	-5%	11%
O=S(=O)(Nc1cccc(C(F)(F)F)c1)c1ccc(-c2cnc(C3CC3)o2)cc1	-90%	?
O=C(CSc1ccc2ccccc2n1)Nc1ccc2c(c1)CCC2	-1%	59%
COc1cc(CN(C(=O)COc2ccc(Br)cc2)c2ccccn2)cc(OC)c1OC	22µM*	-42%
CC(=O)c1ccc(Oc2nc(C)nc3c2oc2ccccc23)cc1	2.8µM*	?
CCNc1ccc(S(=O)(=O)N(CC)CC)cc1NCc1c(F)cccc1Cl	105%	-11%
Cc1cc(N2CCOCC2)nc(N2CCN(C(=O)Nc3ccccc3)CC2)n1	-4%	0%
CC1OC(OC2CCC3(C=O)[C@H]4CCC5(C)C(C6=CC(=O)OC6)CCC5(O)[C@@H]4CCC3(O)C2)C(O)C(O)C1O (some centres undefined)	-75%	-79%
CCOC(=O)Cc1ccc(NC(=O)n2ncc3c(C)cccc32)cc1	-3%	?
Nc1nccnc1C(=O)NCc1ccccc1	10%	22%
CCN(CC)c1cc(C)nc(Nc2ccc(NS(=O)(=O)c3ccc(OC)c(OC)c3)cc2)n1	-61%	?
COc1ccc(OC)c(NC(=O)Cc2c(C)c3ccc(OC)c(C)c3oc2=O)c1	-6%	-8%
Cc1cccc(-c2nnc(SCCC(=O)O)o2)c1	-9%	1µM*
CC(=O)OC1CC2(O)[C@@H]3CCC4CC(OC5CC(O)C(OC6CC(O)C(OC7CC(O)C(O)C(C)O7)C(C)O6)C(C)O5)CCC4(C)[C@H]3CCC2(C)C1C1=CC(=O)OC1 (some centres undefined)	?	0.63µM*
COc1ccc(C(=O)Nc2cnc3c(cnn3C(C)C)c2)cc1S(=O)(=O)N1CCCC1	?	32µM*
Cc1ccc(Cl)cc1-n1nnc(-c2nsc(NC(=O)c3ccccc3Cl)n2)c1C	-15%	111%
